Results filed as inconclusive are left out. Calls of active or inactive are those of the source. Unless noted, calls come from the whole dose curve.
Target: Vitamin D3 receptor (Homo sapiens) (UniProt P11473)
Assay: qHTS assay to identify small molecule agonists of the vitamin D receptor (VDR) signaling pathway (AID 743222)
Details: HEK293T VDR-UAS-bla, beta-lactamase FRET ratio, 16 h; series mostly up to 63.5 µM; activation: at the top concentration
Method in brief: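 Quantitative HTS agonist-mode screen: compounds in DMSO were pin-transferred onto VDR-bla cells and incubated 16 h at 37C, 5% CO2. Reporter activity was detected with LiveBLAzer B/G FRET substrate after 2 h at room temperature.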
% is set by controls: 0 for no effect and ±100 for the full control effect.

Chain of Vitamin D3 receptor (Homo sapiens) (P11473 whole entry, looked up): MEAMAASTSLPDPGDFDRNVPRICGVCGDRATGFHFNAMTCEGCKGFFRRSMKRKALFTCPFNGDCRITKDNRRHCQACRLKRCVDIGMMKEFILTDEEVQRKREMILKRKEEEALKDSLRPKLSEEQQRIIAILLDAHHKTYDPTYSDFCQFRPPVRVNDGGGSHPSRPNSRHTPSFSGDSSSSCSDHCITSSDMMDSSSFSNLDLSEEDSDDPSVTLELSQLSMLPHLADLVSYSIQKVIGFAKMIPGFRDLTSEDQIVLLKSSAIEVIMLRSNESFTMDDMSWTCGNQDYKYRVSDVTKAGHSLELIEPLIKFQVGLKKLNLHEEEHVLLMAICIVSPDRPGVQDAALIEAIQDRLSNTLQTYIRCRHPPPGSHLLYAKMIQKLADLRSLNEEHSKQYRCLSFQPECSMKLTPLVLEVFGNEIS

Structure (SMILES) | activation
CC(C=O)Cc1ccc2c(c1)OCO2 (configuration not stated) | -1.98% (inactive)
c1ccc(N2CCNCC2)cc1 | 4.25% (inactive)
C[C@]12CC[C@H]3[C@@H](CCC4=CC(=O)CC[C@@]43C)[C@@H]1CC[C@@H]2C(=O)O | -11% (inactive)
CC1CCC(=O)O1 (configuration not stated) | 5.21% (inactive)
Fc1ccc(C2(Cn3cncn3)OC2c2ccccc2Cl)cc1 (configuration not stated) | -5.53% (inactive)
CC(C(O)c1ccccc1)N(C)C/C=C/c1ccccc1 (configuration not stated) | -15% (inactive)
CC1(C(=O)Nc2ccc(O)c(Cl)c2Cl)CCCCC1 | 1.59% (inactive)
O=C1CN2CCOC2(c2ccccc2Cl)c2cc(Cl)ccc2N1 (configuration not stated) | -11.7% (inactive)
CCNc1nc(NC(C)C)nc(OC)n1 | 7.33% (inactive)
NC1=NC(=O)C(c2ccccc2)O1 (configuration not stated) | 6.16% (inactive)
CCOC(=O)C1(c2ccccc2)CCN(CCc2ccc(N)cc2)CC1 | -18.1% (inactive)
CC1COC2(c3ccccc3Cl)c3cc(Cl)ccc3NC(=O)CN12 (configuration not stated) | -9.3% (inactive)
COc1cccc(C(=O)NN(C(=O)c2cc(C)cc(C)c2)C(C)(C)C)c1C | -5.43% (inactive)
O=S(=O)(O)C(F)(F)C(F)(F)C(F)(F)C(F)(F)C(F)(F)C(F)(F)F | 4.71% (inactive)
CN1CCC(N(Cc2ccccc2)c2ccccc2)CC1 | -18.3% (inactive)
COP(=S)(OC)Oc1ccc(S(N)(=O)=O)cc1 | -3.38% (inactive)
O=C(NCO)NCO | -1.34% [at 81.1 µM] (inactive)
CCCCC(=O)Cl | 0.0575% [at 81.1 µM] (inactive)
Fc1cc(Br)ccc1CBr | 6.64% (inactive)
O=C1OC(CCN2CCCCC2)OC1(c1ccccc1)c1ccccc1 (configuration not stated) | 4.48% (inactive)
Nc1c(Br)cc([N+](=O)[O-])cc1[N+](=O)[O-] | 0.23% [at 81.1 µM] (inactive)
O=[N+]([O-])c1cc(Cl)c(Cl)c(Cl)c1 | 0.479% (inactive)
CCOP(=S)(Oc1cnc(C(C)(C)C)nc1)OC(C)C (configuration not stated) | -10.6% (inactive)
CC(C)(C)NCC(O)c1cc(Cl)c(N)c(Cl)c1 (configuration not stated) | -1.96% (inactive)
CCC(=O)C(CCN(C)C)(c1ccccc1)c1ccccc1 | -9.3% (inactive)
CN1C[C@@H](NS(=O)(=O)N(C)C)C[C@@H]2c3cccc4c3c(cn4C)C[C@H]21 | -0.0046% (inactive)
COC(=O)COc1ccc(Cl)cc1Cl | 5.72% (inactive)

Target: Vitamin D3 receptor (Homo sapiens) (UniProt P11473)
Assay: qHTS assay to identify small molecule antagonists of the vitamin D receptor (VDR) signaling pathway (AID 743223; active = well fitted inhibition curve with a large enough effect in the signal ratio in the repeat runs, not every such curve was filed as active; the % refers to the signal ratio)
Details: VDR-UAS-bla HEK293T, beta-lactamase FRET ratio, 16 h; series mostly up to 61 µM; activity change, negative = inhibition: at the top concentration
Method in brief: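 Inhibition of agonist-driven VDR signalling is scored in VDR-bla cells: 3 nM final 1alpha,25-dihydroxyvitamin D3 plus compound, 16 h at 37C, then beta-lactamase detection by FRET substrate fluorescence after 2 h.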

Structure (SMILES) | activity change, negative = inhibition
c1ccc(N2CCNCC2)cc1 | -16.5% (inactive)
CC1CCC(=O)O1 (configuration not stated) | 0.474% (inactive)
CC1=C(C(=O)O)N2C(=O)[C@@H](N)[C@H]2SC1 | -19.1% [at 28.5 µM] (inactive)
CC(C(O)c1ccccc1)N(C)C/C=C/c1ccccc1 (configuration not stated) | 2.46% (inactive)
O=C1CN2CCOC2(c2ccccc2Cl)c2cc(Cl)ccc2N1 (configuration not stated) | -1.04% (inactive)
CCNc1nc(NC(C)C)nc(OC)n1 | -8.22% (inactive)
CCOC(=O)C1(c2ccccc2)CCN(CCc2ccc(N)cc2)CC1 | -5.14% (inactive)
CC1COC2(c3ccccc3Cl)c3cc(Cl)ccc3NC(=O)CN12 (configuration not stated) | 5.26% (inactive)
COc1cccc(C(=O)NN(C(=O)c2cc(C)cc(C)c2)C(C)(C)C)c1C | -12.7% (inactive)
CN1CCC(N(Cc2ccccc2)c2ccccc2)CC1 | -11.2% (inactive)
COP(=S)(OC)Oc1ccc(S(N)(=O)=O)cc1 | 1.04% (inactive)
Fc1cc(Br)ccc1CBr | 10.1% (inactive)
O=C1OC(CCN2CCCCC2)OC1(c1ccccc1)c1ccccc1 (configuration not stated) | -0.321% (inactive)
Nc1c(Br)cc([N+](=O)[O-])cc1[N+](=O)[O-] | -5.4% [at 78.8 µM] (inactive)
CCC#N | 4.34% [at 78.8 µM] (inactive)
O=[N+]([O-])c1cc(Cl)c(Cl)c(Cl)c1 | 14.3% (inactive)
CCOP(=S)(Oc1cnc(C(C)(C)C)nc1)OC(C)C (configuration not stated) | -4.39% (inactive)
CC(C)(C)NCC(O)c1cc(Cl)c(N)c(Cl)c1 (configuration not stated) | -3.19% (inactive)
CCC(=O)C(CCN(C)C)(c1ccccc1)c1ccccc1 | -1.17% (inactive)
COC(=O)COc1ccc(Cl)cc1Cl | 28.4% (inactive)
